Measured values reported in PubChem BioAssay AID1159580 (chemical genetic matrix, 2015).
In all, about 5,500 compounds went through this assay and about 2,000 (36%) were called active. Not shown: some 18% with an inconclusive outcome. Cut-off read from the data, not from the text of the source: active = normalized growth mostly below about 0.91 (no sharp cut-off); inconclusive = no clear call, values can overlap the other calls; inactive = mostly above about 0.92. This is one part of the list.

Assay: chemical genetic growth profiling, strain panel (AID 1159580);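 note: tested at 20 µM; growth read once vehicle control cultures reached saturation at 30 °C; 1 = growth at the plate median or of vehicle wells; lower values mean less growth of the strain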
Conditions: growth OD

Measured: normalized growth

COc1cc2c3cc1Oc1cc(ccc1O)C[C@@H]1c4c(cc(OC)c(O)c4Oc4ccc(cc4)C[C@@H]3N(C)CC2)CC[N+]1(C)C
inactive: S. cerevisiae deletion strains, locus YKL009W, strain mrt4, active compounds read low 1.04 | S. cerevisiae deletion strains, locus YKL068W, active compounds read low 0.997 | S. cerevisiae deletion strains, locus YKL085W, strain MDH1 (second series), active compounds read low 0.988 | S. cerevisiae deletion strains, locus YKL085W, strain MDH1, active compounds read low 0.988 | S. cerevisiae deletion strains, locus YKL160W, strain elf1, active compounds read low 1.04 | S. cerevisiae deletion strains, locus YKL190W, strain CNB1, active compounds read low 1.01 | S. cerevisiae deletion strains, locus YKR001C, strain vps1, active compounds read low 1.01 | S. cerevisiae deletion strains, locus YKR026C, strain gcn3, active compounds read low 1 | S. cerevisiae deletion strains, locus YKR091W, strain srl3, active compounds read low 0.999 | S. cerevisiae deletion strains, locus YLL001W, strain dnm1, active compounds read low 1.04 | S. cerevisiae deletion strains, locus YLL026W, active compounds read low 1.01 | S. cerevisiae deletion strains, locus YLL041C, strain sdh2, active compounds read low 1 | S. cerevisiae deletion strains, locus YLR027C, strain aat2, active compounds read low 1.02 | S. cerevisiae deletion strains, locus YLR039C, strain RIC1, active compounds read low 1.09 | S. cerevisiae deletion strains, locus YLR058C, strain SHM2, active compounds read low 1.01 | S. cerevisiae deletion strains, locus YLR102C, strain apc9, active compounds read low 1 | S. cerevisiae deletion strains, locus YLR113W, strain HOG1, active compounds read low 0.996 | S. cerevisiae deletion strains, locus YLR221C, strain rsa3, active compounds read low 0.966 | S. cerevisiae deletion strains, locus YLR258W, strain gsy2, active compounds read low 0.988 | S. cerevisiae deletion strains, locus YLR262C, strain YPT6 (second series), active compounds read low 1.04 | S. cerevisiae deletion strains, locus YLR262C, strain YPT6, active compounds read low 1.06 | S. cerevisiae deletion strains, locus YLR268W, strain sec22, active compounds read low 1.04 | S. cerevisiae deletion strains, locus YLR320W, strain mms22, active compounds read low 0.967 | S. cerevisiae deletion strains, locus YLR330W, strain CHS5, active compounds read low 1.01 | S. cerevisiae deletion strains, locus YLR342W, strain FKS1 (second series), active compounds read low 0.999 | S. cerevisiae deletion strains, locus YLR342W, strain FKS1, active compounds read low 1.02 | S. cerevisiae deletion strains, locus YLR357W, strain rsc2, active compounds read low 0.958 | S. cerevisiae deletion strains, locus YLR370C, strain arc18, active compounds read low 1.01 | S. cerevisiae deletion strains, locus YLR371W, strain rom2, active compounds read low 1.01 | S. cerevisiae deletion strains, locus YLR384C, strain iki3, active compounds read low 1 | S. cerevisiae deletion strains, locus YLR418C, strain cdc73, active compounds read low 0.986 | S. cerevisiae deletion strains, locus YML016C, strain PPZ1, active compounds read low 1.01 | S. cerevisiae deletion strains, locus YML032C, strain rad52, active compounds read low 0.981 | S. cerevisiae deletion strains, locus YML120C, strain ndi1, active compounds read low 1.03 | S. cerevisiae deletion strains, locus YML124C, strain tub3, active compounds read low 0.999 | S. cerevisiae deletion strains, locus YMR058W, strain fet3, active compounds read low 1 | S. cerevisiae deletion strains, locus YMR078C, strain ctf18, active compounds read low 1.01 | S. cerevisiae deletion strains, locus YMR125W, strain sto1, active compounds read low 0.993 | S. cerevisiae deletion strains, locus YMR129W, active compounds read low 0.98 | S. cerevisiae deletion strains, locus YMR205C, strain PFK2, active compounds read low 1.03 | S. cerevisiae deletion strains, locus YMR223W, strain ubp8, active compounds read low 0.994 | S. cerevisiae deletion strains, locus YMR231W, strain pep5, active compounds read low 0.993 | S. cerevisiae deletion strains, locus YMR307W, strain GAS1, active compounds read low 1.06 | S. cerevisiae deletion strains, locus YNL067W, strain RPL9B, active compounds read low 1.04 | S. cerevisiae deletion strains, locus YNL071W, strain lat1, active compounds read low 0.969 | S. cerevisiae deletion strains, locus YNL128W, strain TEP1, active compounds read low 1.02 | S. cerevisiae deletion strains, locus YNL183C, strain NPR1, active compounds read low 0.948 | S. cerevisiae deletion strains, locus YNL209W, strain ssb2, active compounds read low 0.982 | S. cerevisiae deletion strains, locus YNL233W, strain BNI4, active compounds read low 1.03 | S. cerevisiae deletion strains, locus YNL248C, strain rpa49, active compounds read low 0.926 | S. cerevisiae deletion strains, locus YNL250W, strain rad50, active compounds read low 1.01 | S. cerevisiae deletion strains, locus YNL271C, strain bni1, active compounds read low 1.01 | S. cerevisiae deletion strains, locus YNL298W, strain CLA4, active compounds read low 1 | S. cerevisiae deletion strains, locus YNL307C, strain MCK1, active compounds read low 1.01 | S. cerevisiae deletion strains, locus YNL322C, strain KRE1 (second series), active compounds read low 0.984 | S. cerevisiae deletion strains, locus YNL322C, strain KRE1, active compounds read low 0.999 | S. cerevisiae deletion strains, locus YNR049C, strain mso1, active compounds read low 0.99 | S. cerevisiae deletion strains, locus YNR052C, strain pop2, active compounds read low 1.01 | S. cerevisiae deletion strains, locus YOL006C, strain TOP1, active compounds read low 1.1 | S. cerevisiae deletion strains, locus YOL012C, strain htz1 0.91 | S. cerevisiae deletion strains, locus YOL147C, strain pex11, active compounds read low 0.995 | S. cerevisiae deletion strains, locus YOR001W, strain rrp6, active compounds read low 1.02 | S. cerevisiae deletion strains, locus YOR061W, strain CKA2, active compounds read low 1.01 | S. cerevisiae deletion strains, locus YOR069W, strain VPS5, active compounds read low 1.01 | S. cerevisiae deletion strains, locus YOR070C, strain gyp1, active compounds read low 0.993 | S. cerevisiae deletion strains, locus YOR080W, strain dia2, active compounds read low 1.01 | S. cerevisiae deletion strains, locus YOR083W, strain WHI5, active compounds read low 1.01 | S. cerevisiae deletion strains, locus YOR106W, strain vam3, active compounds read low 1.03 | S. cerevisiae deletion strains, locus YOR136W, strain idh2, active compounds read low 1 | S. cerevisiae deletion strains, locus YOR144C, strain elg1, active compounds read low 0.993 | S. cerevisiae deletion strains, locus YOR184W, strain ser1, active compounds read low 1.01 | S. cerevisiae deletion strains, locus YOR231W, strain MKK1, active compounds read low 0.996 | S. cerevisiae deletion strains, locus YOR265W, strain rbl2, active compounds read low 0.999 | S. cerevisiae deletion strains, locus YOR270C, strain vph1, active compounds read low 0.985 | S. cerevisiae deletion strains, locus YOR290C, strain snf2, active compounds read low 0.946 | S. cerevisiae deletion strains, locus YOR316C, strain cot1, active compounds read low 1 | S. cerevisiae deletion strains, locus YPL051W, strain arl3, active compounds read low 1.01 | S. cerevisiae deletion strains, locus YPL055C, strain LGE1, active compounds read low 1.04 | S. cerevisiae deletion strains, locus YPL078C, strain atp4, active compounds read low 1.04 | S. cerevisiae deletion strains, locus YPL106C, strain sse1, active compounds read low 0.937 | S. cerevisiae deletion strains, locus YPL240C, strain hsp82, active compounds read low 1 | S. cerevisiae deletion strains, locus YPL256C, strain CLN2, active compounds read low 0.99 | S. cerevisiae deletion strains, locus YPR119W, strain clb2, active compounds read low 1 | S. cerevisiae deletion strains, locus YPR141C, strain kar3, active compounds read low 1.01 | S. cerevisiae deletion strains, locus YPR163C, strain tif3, active compounds read low 0.992 | S. cerevisiae deletion strains, locus YPR167C, strain met16, active compounds read low 0.999 | S. cerevisiae deletion strains, strain wtn01, active compounds read low 1.01 | S. cerevisiae strains, strain wild type, active compounds read low 1.01
